In PubChem BioAssay (Tox21):
Results filed as inconclusive are left out. Where a call stands in place of a potency, no number is given. The source made the active and inactive calls. Calls follow the shape of the dose curve; as a rule, active = well fitted cell-killing curve with a large enough effect in the repeat runs; inconclusive = weak or mixed curves, or effect the other way; inactive = flat fitted curve, though single readings scatter.

Assay: qHTS RealTime-Glo MT Cell Viability Assay in HEK293 cells - 24 hour (AID 1224886); also: nearly all actives have a fitted effect of over 50% in size
Details: RealTime-Glo luminescence; series mostly up to 76.8 µM
Excerpt: National Center for Advancing Translational Sciences [NCATS]
NIH Chemical Genomics Center [NCGC]
U.S. Environmental Protection Agency [EPA]
National Institutes of Environmental Health Sciences [NIEHS]
National Toxicology Program [NTP]
U.S. Food and Drug Administration [FDA]
Measure of cell viability is critical in the cell-base assay. Analysis of cell viability is necessary for the characterization of cell responses to cytotoxic drugs and environmental stress. A RealTime-Glo MT Cell Viability Assay to monitor cell viability in real time of continues cell culture during 40 hours of compound treatment was used to screen Tox21 10K library compounds in Hek293 cells. The RealTime-Glo MT Cell Viability Assay is a nonlytic, homogeneous, bioluminescent method to measure cell viability in real time using a simple, plate-based method. The assay involves adding NanoLuc luciferase and a cell-permeant prosubstrate to cells in culture. Viable cells reduce the proprietary prosubstrate to generate a substrate for NanoLuc luciferase. This substrate diffuses from cells into the surrounding culture medium, where it is rapidly used by the NanoLuc Enzyme to produce a luminescent signal. The signal correlates with the number of viable cells, making the assay well suited for cytotoxicity studies.
Tox21 Assay Protocol Summary:
The mixture of Hek293 cell suspension and reagents were dispensed at 600cells/6 ul/well in 1536-well tissue culture treated black solid bottom plates using a Multidrop dispenser. After the assay plates were incubated at a 37 C/5% CO2 incubator for 5 hours, 23 nL of compounds dissolved in DMSO, positive and negative controls was transferred to the assay plate by a pintool work station. The plates were incubated at 37 C for 40 hours. The luminescence intensity were measured at 0h, 8h, 16h, 24h, 32h and 40h time points using ViewLux plate reader during compound treatment.
Potency is read from the fitted curve at half-maximal effect.

Question: With `O=C1C=CCCC1` as the compound, how does the Potency read?
Answer: The Potency was “inactive”.

Question: Which Potency does the source give for `CCCCCCCCS` here?
Answer: The Potency was “inactive”.

Question: For `COc1cc(CNC(=O)CCCC/C=C/C(C)C)ccc1O`, which Potency is on record?
Answer: The Potency was 4.77 µM (active).

Question: Which Potency does the source give for `CC(=O)Oc1cccc2c1C(=O)c1c(OC(C)=O)cc(C(=O)O)cc1C2=O` here?
Answer: The Potency was “inactive”.

Question: With `Clc1cc(Cl)c2c(c1)N=C1CCCCCN1C2` as the compound, how does the Potency read?
Answer: The Potency was 19 µM (active).

Question: For `O=C(OCCOCCOCCOC(=O)c1ccccc1)c1ccccc1`, which Potency is on record?
Answer: The Potency was “inactive”.

Question: With `CC(=O)Nc1ccccc1O` as the compound, how does the Potency read?
Answer: The Potency was “inactive”.

Question: With `CCCCCCCCCCCCCCCCN` as the compound, how does the Potency read?
Answer: The Potency was “inactive”.

Question: With `[O-][n+]1ccc(Cl)cc1` as the compound, how does the Potency read?
Answer: The Potency was “inactive”.

Question: Which Potency does the source give for `CCCCCCCCCCCCCCCCC(=O)O` here?
Answer: The Potency was “inactive”.

Question: For `CCc1ccc2c(c1)C(=O)c1ccccc1C2=O`, which Potency is on record?
Answer: The Potency was “inactive”.

Question: With `Cc1c(Cl)cccc1[N+](=O)[O-]` as the compound, how does the Potency read?
Answer: Its Potency is “inactive”.

Question: With `CC(C)(C)c1ccc(CCC=O)cc1` as the compound, how does the Potency read?
Answer: Its Potency is “inactive”.

Question: With `C[C@@H](O)[C@H]1C(=O)N2C(C(=O)O)=C(S[C@@H]3CN[C@H](CNS(N)(=O)=O)C3)[C@H](C)[C@H]12` as the compound, how does the Potency read?
Answer: Its Potency is “inactive”.

Question: For `Cc1cc(C)c(C)c(O)c1`, which Potency is on record?
Answer: Its Potency is “inactive”.

Question: For `O=C(O)CCc1nc2ccccc2[nH]1`, which Potency is on record?
Answer: Its Potency is “inactive”.

Question: For `Cc1cc(SC2=C(O)C[C@@](CCc3ccc(N)cc3)(C(C)C)OC2=O)c(C(C)(C)C)cc1CO`, which Potency is on record?
Answer: The Potency was “inactive”.

Question: With `NC(=O)c1ccccc1C(N)=O` as the compound, how does the Potency read?
Answer: The Potency was 34.8 µM (active).

Question: With `CC/C=C/CCO` as the compound, how does the Potency read?
Answer: Its Potency is “inactive”.

Question: For `CCCCOC(=O)CC#N`, which Potency is on record?
Answer: Its Potency is “inactive”.

Question: With `CC(C)Oc1ccccc1O` as the compound, how does the Potency read?
Answer: Its Potency is “inactive”.

Question: For `FC1(F)C(F)(F)C(F)(F)C2(F)C(F)(C1(F)F)C(F)(F)C(F)(F)C1(F)C(F)(F)C(F)(F)C(F)(F)C(F)(F)C12F` (stereo not given), which Potency is on record?
Answer: Its Potency is “inactive”.

Question: Which Potency does the source give for `CC1(C)[C@@H]2CC[C@]3(C2)[C@@H]1C(=O)CCC3(C)C` here?
Answer: The Potency was “inactive”.

Question: For `O=C(O)COCC(=O)O`, which Potency is on record?
Answer: The Potency was “inactive”.

Question: For `CCCCOc1ccc(N)cc1`, which Potency is on record?
Answer: The Potency was “inactive”.

Question: Which Potency does the source give for `CO[C@@H]1COCC[C@@H]1N[C@@H]1CC[C@@](C(=O)N2CCc3ncc(C(F)(F)F)cc3C2)(C(C)C)C1` here?
Answer: Its Potency is 17.3 µM (active).

Question: With `CCCCC(CC)COCCC#N` (stereo not given) as the compound, how does the Potency read?
Answer: The Potency was “inactive”.

Question: With `CC(=O)S[C@H](C(=O)N[C@H]1Cc2ccccc2[C@H]2CCC[C@@H](C(=O)O)N2C1=O)C(C)C` as the compound, how does the Potency read?
Answer: The Potency was “inactive”.

Question: Which Potency does the source give for `CCc1c(C)[nH]c2c1C(=O)C(CN1CCOCC1)CC2` (stereo not given) here?
Answer: Its Potency is “inactive”.

Question: For `CC(C(=O)O)c1ccc2c(c1)Cc1cccnc1O2` (stereo not given), which Potency is on record?
Answer: Its Potency is “inactive”.

Question: For `Cc1nc2sccn2c(=O)c1CCN1CCC(=C(c2ccc(F)cc2)c2ccc(F)cc2)CC1`, which Potency is on record?
Answer: Its Potency is 3.38 µM (active).

Question: For `O=C1OC(=O)C2CC=CCC12` (stereo not given), which Potency is on record?
Answer: Its Potency is “inactive”.

Question: Which Potency does the source give for `Cc1cccc(C)c1NC(=O)CN1CCCC1` here?
Answer: The Potency was “inactive”.

Question: Which Potency does the source give for `O=[N+]([O-])c1cccc(I)c1` here?
Answer: Its Potency is “inactive”.

Question: For `O=C(O)c1cccc(C(=O)O)c1C(=O)O`, which Potency is on record?
Answer: Its Potency is “inactive”.

Question: For `CC(=O)Nc1ccn(C2COC(COC(=O)c3ccccc3)O2)c(=O)n1` (stereo not given), which Potency is on record?
Answer: The Potency was “inactive”.

Question: With `Cc1ccc2ccccc2c1[N+](=O)[O-]` as the compound, how does the Potency read?
Answer: The Potency was “inactive”.

Question: For `CCCCCCC/C=C/C=O`, which Potency is on record?
Answer: Its Potency is “inactive”.

Question: Which Potency does the source give for `CC(C)C/C=C(\C=O)c1ccccc1` here?
Answer: The Potency was “inactive”.

Question: For `O=Cc1ccc([N+](=O)[O-])cc1`, which Potency is on record?
Answer: Its Potency is “inactive”.
